Measurements reported in PubChem BioAssay (NCI).
Several values for one entry are separate records, joined by “and”; a condition that tells them apart may be missing. Identical values can stand only once. The panel holds about 83,000 compounds, 20% with a hit somewhere; the sample as a whole holds those more often.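 Values shown are percent growth following 48 h exposure of cells in 96-well plates to a single concentration of compound; below 10 was considered active.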 Activity calls are given as the source filed them.

What was measured:
Test in all cases: NCI-60 one-dose screen, 48 h (100 = growth as untreated, 0 = no growth, -100 = all killed)
Settings in all cases: 10 µM unless noted
MOLT-4 leukemia = tested on: MOLT-4 leukemia
SR leukemia = tested on: SR leukemia
RPMI-8226 leukemia = tested on: RPMI-8226 leukemia
OVCAR-8 ovarian = tested on: OVCAR-8 ovarian
OVCAR-5 ovarian = tested on: OVCAR-5 ovarian
OVCAR-4 ovarian = tested on: OVCAR-4 ovarian
SK-OV-3 ovarian = tested on: SK-OV-3 ovarian
IGROV1 ovarian = tested on: IGROV1 ovarian
OVCAR-3 ovarian = tested on: OVCAR-3 ovarian
HS 578T breast = tested on: HS 578T breast
NCI/ADR-RES ovarian = tested on: NCI/ADR-RES ovarian
T-47D breast = tested on: T-47D breast
BT-549 breast = tested on: BT-549 breast
MDA-MB-435 melanoma = tested on: MDA-MB-435 melanoma
SW-620 colon = tested on: SW-620 colon
MCF7 breast = tested on: MCF7 breast
HCT-116 colon = tested on: HCT-116 colon
HCC-2998 colon = tested on: HCC-2998 colon
KM12 colon = tested on: KM12 colon

Measured: growth

CCC(=O)C(CC(C)N1CCCCCC1)(c1ccccc1)c1ccccc1 (configuration not stated)
inactive: MOLT-4 leukemia 93.9% | SR leukemia 102% | RPMI-8226 leukemia 99.3% | OVCAR-8 ovarian 97% | OVCAR-5 ovarian 89.1% | OVCAR-4 ovarian 84.2% | SK-OV-3 ovarian 93.6% | IGROV1 ovarian 78.6% | OVCAR-3 ovarian 96.5% | HS 578T breast 96.7% | NCI/ADR-RES ovarian 102% | T-47D breast 95.3% | BT-549 breast 97.4% | MDA-MB-435 melanoma 98.3% | SW-620 colon 99.1% | MCF7 breast 81.8% | HCT-116 colon 72.1% | HCC-2998 colon 97.7% | KM12 colon 107%

CCOC(=O)c1ccccc1C(=O)OCC
inactive: MOLT-4 leukemia 101% | SR leukemia 128% | RPMI-8226 leukemia 88.1% | OVCAR-8 ovarian 84% | OVCAR-5 ovarian 99.9% | OVCAR-4 ovarian 96.4% | SK-OV-3 ovarian 113% | IGROV1 ovarian 64.7% | OVCAR-3 ovarian 107% | HS 578T breast 95.5% | NCI/ADR-RES ovarian 102% | T-47D breast 100% | BT-549 breast 95.6% | MDA-MB-435 melanoma 91.5% | SW-620 colon 102% | MCF7 breast 97.8% | HCT-116 colon 100% | HCC-2998 colon 110% | KM12 colon 104%

CN(C)c1ccc(N)cc1
inactive: MOLT-4 leukemia 100% and 63.4% | SR leukemia 99% and 33.6% | RPMI-8226 leukemia 93.6% and 21% | OVCAR-8 ovarian 93.7% and 30.2% | OVCAR-5 ovarian 112% and 89.5% | OVCAR-4 ovarian 97.6% and 39.6% | SK-OV-3 ovarian 90% and 70.4% | IGROV1 ovarian 94.5% and 61.8% | OVCAR-3 ovarian 106% and 32.4% | HS 578T breast 100% and 54.5% | NCI/ADR-RES ovarian 104% and 85.3% | T-47D breast 90.7% and 28.5% | BT-549 breast 107% and 72% | MDA-MB-435 melanoma 107% and 43.4% | SW-620 colon 99.1% and 65.6% | MCF7 breast 87.7% and 30.5% | HCT-116 colon 117% and 14.8% | HCC-2998 colon 106% | KM12 colon 107% and 34.7%

O=c1c2ccccc2nc(-c2ccccc2Cl)n1-c1nnc(C(F)(F)F)s1
active: MOLT-4 leukemia 3.92% | SR leukemia -6.69% | RPMI-8226 leukemia 0.839%
inactive: OVCAR-8 ovarian 32.7% | OVCAR-5 ovarian 78.2% | OVCAR-4 ovarian 37.5% | SK-OV-3 ovarian 25.7% | IGROV1 ovarian 37.6% | OVCAR-3 ovarian 18.7% | HS 578T breast 26.7% | NCI/ADR-RES ovarian 11.6% | T-47D breast 43.5% | BT-549 breast 22.3% | MDA-MB-435 melanoma 57.8% | SW-620 colon 37.5% | MCF7 breast 21.4% | HCT-116 colon 16.8% | HCC-2998 colon 17.6% | KM12 colon 29.1%

CSc1cc(/C=C(\C)[C@@H]2C[C@@H]3O[C@]3(C)CCC[C@H](C)[C@H](O)[C@@H](C)C(=O)C(C)(C)[C@@H](O)CC(=O)O2)n(CCNC(=O)OC(C)(C)C)n1
active: MDA-MB-435 melanoma -19.8%
inactive: MOLT-4 leukemia 42.7% | SR leukemia 37.7% | RPMI-8226 leukemia 29.7% | OVCAR-8 ovarian 55.5% | OVCAR-5 ovarian 59.8% | OVCAR-4 ovarian 82.4% | SK-OV-3 ovarian 79.9% | IGROV1 ovarian 54.4% | OVCAR-3 ovarian 28.8% | HS 578T breast 75.5% | NCI/ADR-RES ovarian 40.4% | T-47D breast 66.2% | BT-549 breast 71.4% | SW-620 colon 31.3% | MCF7 breast 33.3% | HCT-116 colon 26.7% | HCC-2998 colon 54.7% | KM12 colon 23.1%

O=C(CCCN1CCC2(CC1)C(=O)NCN2c1ccccc1)c1ccc(F)cc1
inactive: MOLT-4 leukemia 58.5% and 33% | SR leukemia 99.2% | RPMI-8226 leukemia 103% and 74.8% | OVCAR-8 ovarian 91.8% and 76.1% | OVCAR-4 ovarian 103% and 62.4% | SK-OV-3 ovarian 102% and 111% | IGROV1 ovarian 73.6% and 29% | OVCAR-3 ovarian 105% and 107% | HS 578T breast 97.1% and 79.2% | NCI/ADR-RES ovarian 101% and 65.8% | T-47D breast 45.5% and 23.4% | BT-549 breast 98.2% and 87.2% | MDA-MB-435 melanoma 99.7% and 93.6% | SW-620 colon 84.4% and 68% | MCF7 breast 49.6% and 12% | HCT-116 colon 73.9% and 19.7% | HCC-2998 colon 104% and 42.3% | KM12 colon 102% and 86.3%
active: OVCAR-5 ovarian -54.6%

CN(C)[C@@H]1C(=O)C(C(N)=O)=C(O)[C@@]2(O)C(=O)C3=C(O)c4c(O)ccc(Cl)c4[C@@](C)(O)[C@H]3C[C@@H]12
inactive: MOLT-4 leukemia 99.5% and 121% | SR leukemia 87.9% and 82.8% | RPMI-8226 leukemia 87% and 91.1% | OVCAR-8 ovarian 98.7% and 91.7% | OVCAR-5 ovarian 92.1% and 94.8% | OVCAR-4 ovarian 98.3% and 98.6% | SK-OV-3 ovarian 90.3% and 95.8% | IGROV1 ovarian 78.7% and 87.2% | OVCAR-3 ovarian 112% and 102% | HS 578T breast 94.7% and 91.7% | NCI/ADR-RES ovarian 104% and 109% | T-47D breast 91.5% and 97.7% | BT-549 breast 87.6% | MDA-MB-435 melanoma 99.6% and 103% | SW-620 colon 101% and 97.7% | MCF7 breast 94.8% and 86.8% | HCT-116 colon 81.4% and 102% | HCC-2998 colon 92.2% and 125% | KM12 colon 94.7% and 102%

Cc1ccc(N2CCN(CCC#N)CC2)cc1
inactive: MOLT-4 leukemia 105% | SR leukemia 99.3% | RPMI-8226 leukemia 96.7% | OVCAR-8 ovarian 97.3% | OVCAR-5 ovarian 92.5% | OVCAR-4 ovarian 110% | SK-OV-3 ovarian 93.4% | IGROV1 ovarian 95.5% | OVCAR-3 ovarian 106% | HS 578T breast 135% | NCI/ADR-RES ovarian 98.8% | T-47D breast 90.9% | BT-549 breast 79% | MDA-MB-435 melanoma 101% | SW-620 colon 90.3% | MCF7 breast 73.8% | HCT-116 colon 95.7% | HCC-2998 colon 88% | KM12 colon 90%

COc1cc(C2C3=C(CCCC3=O)N(CCO)c3cc4c(cc32)CCC4)cc(OC)c1OC (configuration not stated)
inactive: MOLT-4 leukemia 93.5% | SR leukemia 117% | RPMI-8226 leukemia 76.2% | OVCAR-8 ovarian 83.5% | OVCAR-5 ovarian 96.1% | OVCAR-4 ovarian 75.5% | SK-OV-3 ovarian 114% | IGROV1 ovarian 98.4% | OVCAR-3 ovarian 93.5% | HS 578T breast 99.9% | NCI/ADR-RES ovarian 87.8% | T-47D breast 38.2% | BT-549 breast 109% | MDA-MB-435 melanoma 100% | SW-620 colon 103% | MCF7 breast 23% | HCT-116 colon 68.6% | HCC-2998 colon 78.9% | KM12 colon 90.5%

CC1(C)N=C(N)N=C(N)N1c1ccc(CCC(=O)Nc2ccc(S(=O)(=O)F)cc2)cc1
inactive: MOLT-4 leukemia 26.1% | SR leukemia 15.7% | RPMI-8226 leukemia 34.4% | OVCAR-8 ovarian 36.7% | OVCAR-5 ovarian 34% | OVCAR-4 ovarian 92.8% | SK-OV-3 ovarian 67.8% | IGROV1 ovarian 25.8% | OVCAR-3 ovarian 96.7% | HS 578T breast 82% | NCI/ADR-RES ovarian 117% | T-47D breast 88.9% | BT-549 breast 58.7% | MDA-MB-435 melanoma 20.8% | SW-620 colon 25.8% | MCF7 breast 24.9% | HCT-116 colon 12.3% | HCC-2998 colon 42.3% | KM12 colon 13.3%

CCCC1CCCCC12C(=O)NC(=O)NC2=O (configuration not stated)
inactive: MOLT-4 leukemia 110% and 97.1% | SR leukemia 91.8% | RPMI-8226 leukemia 95.9% | OVCAR-8 ovarian 107% and 103% | OVCAR-5 ovarian 97.8% and 107% | OVCAR-4 ovarian 94.1% and 104% | SK-OV-3 ovarian 94.7% and 106% | IGROV1 ovarian 111% | OVCAR-3 ovarian 106% and 105% | HS 578T breast 91.8% and 106% | NCI/ADR-RES ovarian 99.6% and 104% | T-47D breast 93.2% and 87.8% | BT-549 breast 112% and 98.9% | MDA-MB-435 melanoma 99.1% and 108% | SW-620 colon 94.9% and 106% | MCF7 breast 98.6% and 99.9% | HCT-116 colon 109% and 94.4% | HCC-2998 colon 103% and 96.6% | KM12 colon 98.1% and 107%

CCCCCCCCCCCCCCCC[N+](C)(C)C
-34.5% (active) and 17.2% (inactive): OVCAR-4 ovarian
-55.5% (active) and 11% (inactive): SK-OV-3 ovarian
inactive: NCI/ADR-RES ovarian 51.9% and 82.5%
-91% (active) and 20.9% (inactive): HCC-2998 colon
active: MOLT-4 leukemia -52.4% | SR leukemia -54.9% and -48.6% | RPMI-8226 leukemia -14.9% and -9.1% | OVCAR-8 ovarian 0.0915% | OVCAR-5 ovarian -4.82% | IGROV1 ovarian -64% and -56.6% | OVCAR-3 ovarian -85.4% and -1.42% | HS 578T breast -24.3% and 2.19% | T-47D breast 4.4% and -13.9% | BT-549 breast -76% and -41.5% | MDA-MB-435 melanoma -70.1% and 7.38% | SW-620 colon -92.5% and 8.75% | HCT-116 colon -72% and 4.21% | KM12 colon -83% and -93.1%
-78% (active) and 16.9% (inactive): MCF7 breast

O=C1CN2CCC1CC2
inactive: MOLT-4 leukemia 100% | SR leukemia 100% | RPMI-8226 leukemia 109% | OVCAR-8 ovarian 106% | OVCAR-5 ovarian 101% | OVCAR-4 ovarian 109% | SK-OV-3 ovarian 105% | IGROV1 ovarian 108% | OVCAR-3 ovarian 107% | HS 578T breast 101% | NCI/ADR-RES ovarian 113% | T-47D breast 91.1% | BT-549 breast 94.5% | MDA-MB-435 melanoma 102% | SW-620 colon 106% | MCF7 breast 103% | HCT-116 colon 100% | HCC-2998 colon 124% | KM12 colon 102%
